# Data reported in PubChem BioAssay (EPA / NIEHS).
# Records with an inconclusive call do not appear. More than one record can exist for a structure, and the calls need not agree. Activity calls are given as the source filed them. Rule for the calls: active = hit-call score of the fitted dose curve at least 0.9, where 1 is the maximum; inconclusive = response in the unintended direction; inactive = score below 0.9.
# Biological target: Cellular tumor antigen p53 (Homo sapiens) (UniProt P04637)
# Test: TOX21_p53_BLA_p4_ratio: Tox21 HCT-116 p53 Agonism Beta-lactamase Assay, Ratio, Phase 4 (AID 2283601)
# Excerpt: TOX21_p53_BLA_p4 is a cell-based, single-readout assay that uses HCT116, a human intestinal cell line, […] in a 1536-well plate.TOX21_p53_BLA_p4_ratio is an assay readout measuring reporter gene via receptor activity and designed using inducible reporter (beta lactamase induction) detected with GAL4 b-lactamase reporter gene. The signal is derived from the ratio of cleaved (ch2) to uncleaved (ch1)reporter gene substrate used as the measure of target activity.Data from the assay component TOX21_p53_BLA_p4_ratio was analyzed into 1 assay endpoint. This assay endpoint, TOX21_p53_BLA_p4_ratio, was analyzed in the positive analysis fitting direction relative to DMSO as the negative control and baseline of activity. Using a type of inducible reporter, gain-of-signal activity can be used to understand changes in the reporter gene as they relate to the gene TP53. Furthermore, this assay endpoint can be referred to as a primary readout, because this assay has produced multiple assay endpoints where this ratio serves a reporter gene function to understand target activity. To generalize the intended target to other relatable targets, this assay endpoint is annotated to the DNA binding intended target family, where the subfamily is tumor suppressor.
# Thawing Method: Place 14 mL of pre-warmed thaw medium into a 15 mL of conical tub. Remove the vial of cells to be thawed from liquid nitrogen and thaw rapidly by placing at 37C in a water bath with gentle agitation for 1-2 minutes. Decontaminate the vial by wiping with 70% ethanol before opening in a biological safety cabinet. Transfer the vial contents drop-wise into 14 mL of thaw medium in a sterile 15-mL conical tub. Centrifuge cells at 900 rpm for 4 minutes and resuspend in thaw medium. Transfer contents to the T75 tissue culture flask containing Thaw Medium and place flask in a humidified 37C/5% CO2 incubator. Switch to growth medium at first passage.Propagation Method: Aspirate medium, rinse once in DPBS, add 0.25% Trypsin/EDTA and swirl to coat the cell evenly. Add an equal volume of Growth Medium to inactivate Trypsin after 2-3 minutes incubation at 37C. Centrifuge cells at 900 rpm for 4 minutes and resuspend in growth medium. Cell should be passage or fed at least twice a week.Assay Protocol: Harvest cells from culture in growth medium and resuspend in assay medium. 2.2 Dispense 4000 cells/5 uL/well into 1536-well black/clear bottom plates using a Multidrop dispenser. After the cells were incubated at 37C for 5 hours, 23 nL of compounds dissolved in DMSO were transferred to the assay plate by a PinTool resulting in a 217-fold dilution. Incubate the plates for 16 hours at 37C, 5% CO2. Add 1 uL of 6X LiveBLAzer FRET B/G (CCF4-AM) Substrate Mixture to each well using a BioRAPTR dispenser and incubate the plates at room temperature for 2 hours. Measure fluorescence intensity at 460 and 530 nm emission and 405 nm excitation by an Envision detector. Data is expressed as the ratio of 460nm/530nm emissions. Add 4 uL of Cell-titer Glo to each well using BioRAPTR and incubate the plates at room temperature for 2 hours. Measure fluorescence intensity by a VewLux plate reader.
# Sequence of Cellular tumor antigen p53 (Homo sapiens) (P04637 whole entry, looked up): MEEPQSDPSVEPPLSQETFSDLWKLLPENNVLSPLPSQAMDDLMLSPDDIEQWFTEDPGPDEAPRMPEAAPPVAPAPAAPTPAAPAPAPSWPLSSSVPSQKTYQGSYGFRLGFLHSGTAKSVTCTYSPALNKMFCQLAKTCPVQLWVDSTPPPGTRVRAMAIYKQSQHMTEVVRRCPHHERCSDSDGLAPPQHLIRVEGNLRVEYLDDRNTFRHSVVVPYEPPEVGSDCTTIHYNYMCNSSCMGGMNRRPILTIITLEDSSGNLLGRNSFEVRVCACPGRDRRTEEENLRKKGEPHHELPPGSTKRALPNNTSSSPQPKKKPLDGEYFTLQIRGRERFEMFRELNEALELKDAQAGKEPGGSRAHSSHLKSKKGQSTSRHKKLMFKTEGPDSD
SMILES,outcome,AC50
CC(C)CC(C)N (stereo not given),inactive,
N#CCCCCC#N,inactive,
CN=C=O,inactive,
Cc1cccc(N)c1C,inactive,
NC(=O)CN1CCCC1=O,inactive,
CCCN(CCC)CCc1c[nH]c2ccccc12,inactive,
CC(=O)C(Cl)(Cl)Cl,inactive,
C[C@]12C=CC(=O)C=C1CC[C@@H]1[C@@H]2CC[C@@]2(C)[C@H]1CC[C@]2(C)O,inactive,
IC(I)=C(I)I,,13.9 µM (active)
COC(=O)[C@@H](N)CCCN/C(N)=N/[N+](=O)[O-],inactive,
CCC(C(N)=O)N1CCCC1=O (stereo not given),inactive,
COc1cc(CC(C)N)cc(OC)c1OC (stereo not given),inactive,
CN(C)c1ccc(N)cc1,inactive,
Cc1nnc2n1-c1sc(Br)cc1C(c1ccccc1Cl)=NC2,inactive,
O=C1C(Cl)=C(Cl)C(=O)C(Cl)=C1Cl,inactive,84.7 µM (active)
COCCC#N,inactive,
Oc1cccc[c]1[Hg][Cl],,8.72 µM (active)
CCCCCCC1CCOC1=O (stereo not given),inactive,
O=C(O)CCCO,inactive,

SMILES,outcome,AC50
C[C@H]1CCC[C@H](O)CCCCCc2cc(O)cc(O)c2C(=O)O1,inactive,
CCOP(=S)(OCC)Oc1cnc2ccccc2n1,inactive,
CCCC(C)(COC(N)=O)COC(N)=O,inactive,
O=[N+]([O-])c1cccc2cccnc12,inactive,
F/C(COc1ccc2c(c1)[nH]c1ccccc12)=C1/CN2CCC1CC2,inactive,
CCCC(C)(COC(N)=O)COC(=O)NC1CC1 (stereo not given),inactive,
C=Cc1cccc(CCl)c1,inactive,
C#C[C@]1(OC(=O)CCCCCC)CC[C@H]2[C@@H]3CCC4=CC(=O)CC[C@@H]4[C@H]3CC[C@@]21C,inactive,
O=C([O-])c1ccccn1.O=C([O-])c1ccccn1.O=C([O-])c1ccccn1.[Cr+3],inactive,
COC(COC(N)=O)C1=C(N2CC2)C(=O)C(C)=C(N2CC2)C1=O (stereo not given),,17.2 µM (active)
Clc1ccc(CO/N=C(\Cn2ccnc2)c2ccc(Cl)cc2Cl)c(Cl)c1,,33 µM (active)
[Cl][Sn]([Cl])([Cl])[Cl],inactive,
C[C@@H]([C@H](O)c1ccccc1)N(C)C,inactive,
O=CC(Br)(Br)Br,inactive,
O=C1Nc2ccc(Cl)cc2C(c2ccccc2)=NC1O (stereo not given),inactive,86.7 µM (active)
C/C(=C\c1csc(C)n1)[C@@H]1C[C@@H]2O[C@]2(C)CCC[C@H](C)[C@H](O)[C@@H](C)C(=O)C(C)(C)[C@@H](O)CC(=O)O1,,0.0121 µM (active)
CCCCCc1cc(O)c2c(c1)OC(C)(C)c1ccc(C)cc1-2,,29.9 µM (active)
CN(C)CCCCCCN(C)C,inactive,
CCOP(=O)(OCC)Oc1ccc([N+](=O)[O-])cc1,inactive,
